Several values for one entry are separate records, joined by “and”; a condition that tells them apart may be missing. Equal entries are not always repeated. Results filed as inconclusive are left out. Entries that show only a call come without a potency. Unmarked numbers belong to inactive results. Activity calls are given as the source filed them. The call rests on the fitted dose curve; in most records, active means well fitted cell-killing curve with a large enough effect; inconclusive means small, poorly fitted or top-dose-only effect, or effect the other way; inactive means no such curve, though single readings can be large or run the other way.
Experiments:
[1] = Viability qHTS for spleen associated tyrosine kinase inhibitor (SYKi) naive MV4-11 cells (AID 1963823); conditions: MV4-11 AML viability, CellTiter-Glo luminescence, 72 h; series mostly up to 45 µM; further: nearly all actives have a fitted effect of over 40% in size
Summary of the method: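 Cells: MV4-11, SYK inhibitor naive, 500 per well. Treatment: library compounds, 72 hr, 37 C, 5% CO2. Read-out: CellTiter-Glo luminescence after 10 min RT.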

[2] = Viability qHTS for spleen associated tyrosine kinase inhibitor (SYKi) drug resistant MV4-11 cells (AID 1963824); conditions: SYKi-resistant MV4-11 viability, CellTiter-Glo, 72 h; series mostly up to 45 µM; further: nearly all actives have a fitted effect of over 35% in size
Summary of the method: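 SYK inhibitor-resistant MV4-11 AML cells, 500 per well, added to predispensed compounds and incubated 72 hr at 37 C, 5% CO2. Viability measured by CellTiter-Glo luminescence after 10 min at room temperature.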
Potency means the concentration at half of the fitted maximal effect.

SMILES	Potency [1]	Potency [2]	viability (% of control) [1]	viability, % of control [2]
CN1CCN(c2nc(C3=C(c4c[nH]c5ccccc45)C(=O)NC3=O)c3ccccc3n2)CC1	206 nM (active) and 833 nM (active)	461 nM (active) and 2.35 µM (active)		
CCC/C=C1\OC(=O)C2=C1CCC(O)C2O (stereo not drawn)	inactive	inactive		
CC(C)(C(=O)c1cccnc1)c1cccnc1	inactive	inactive		
CC1=C(C(=O)O[C@@H]2O[C@H](COC3OCC(O)C(O)C3O)[C@@H](O)[C@H](O)[C@H]2O)C(C)(C)CCC1 (stereo partly drawn)	inactive	inactive		
C[C@H]1[C@H](C)CC[C@]2(C(=O)O)CC[C@]3(C)C(=CCC4[C@@]5(C)C[C@@H](O)[C@H](O)C(C)(C)C5CC[C@]43C)[C@H]12 (stereo partly drawn)	inactive	inactive		
COC(=O)C1=COC(O[C@@H]2O[C@H](CO[C@@H]3O[C@H](COC(=O)/C=C\c4ccc(O)cc4)[C@@H](O)[C@H](O)[C@H]3O)[C@@H](O)[C@H](O)[C@H]2O)C2C(CO)=CCC12 (stereo partly drawn)	inactive	inactive		
CC[C@H](C)[C@H](NC(=O)[C@H]([C@@H](C)CC)N(C)C(C)=O)C(=O)N[C@H](C(=O)N[C@@H](CC(C)C)C(=O)[C@@]1(C)CO1)[C@@H](C)O	0.0058 µM (active)	0.0073 µM (active)		
C[S+](CC[C@H](N)C(=O)[O-])C[C@H]1O[C@@H](n2cnc3c(N)ncnc32)[C@H](O)[C@@H]1O (stereo partly drawn)	inactive	inactive		
O=C(CCC1CCN(Cc2ccccc2)CC1)c1ccc2c(c1)NCCCC2	23.1 µM (active)	14.6 µM (active)		
CC1=CC(=O)OC(C)(CC(C)(O)C(=O)O)C1 (stereo not drawn)	inactive	inactive		
COc1cc([C@H]2OC[C@](O)(Cc3ccc(O[C@@H]4O[C@H](CO)[C@@H](O)[C@H](O)[C@H]4O)c(OC)c3)[C@@H]2CO)ccc1O	inactive	inactive		
CCCn1c(=O)c2[nH]c(-c3ccc(OCC(=O)O)cc3)nc2n(CCC)c1=O	inactive	inactive		
C[C@@H]1O[C@@H](O[C@H]2[C@H](O)[C@@H](O)[C@H](OC[C@H]3O[C@@H](OC(=O)[C@]45CCC(C)(C)C[C@H]4C4=CCC6[C@@]7(C)C[C@H](O)[C@H](O[C@@H]8O[C@H](CO)[C@@H](O)[C@H](O)[C@H]8O)[C@@](C)(C(=O)O)C7CC[C@@]6(C)[C@]4(C)CC5)[C@H](O[C@@H]4O[C@H](CO)[C@@H](O)[C@H](O)[C@H]4O)[C@@H](O)[C@@H]3O)O[C@@H]2CO)[C@H](O)[C@H](O)[C@H]1O (stereo partly drawn)			103% [at 9.25 µM]	87% [at 9.25 µM]
C/C(=C\CCC(C)CCO)C(=O)OC1(C)CCC2C(C(=O)O)=COC(OC3OC(CO)C(O)C(O)C3O)C21 (stereo not drawn)	inactive	inactive		
C[C@@H]1COCCN1c1cc(C2(S(C)(=O)=O)CC2)nc(-c2cccc3[nH]ccc23)n1	0.58 µM (active)	0.366 µM (active)		
Cc1c(Cl)cccc1S(=O)(=O)Nc1nc(NCCc2ccccc2)nc2c1CN(Cc1ccccc1)CC2	16.4 µM (active)	13 µM (active)		
O=C(CCCCc1ccc2ccccc2c1)C(F)(F)F	inactive	inactive		

SMILES	Potency [1]	Potency [2]	viability (% of control) [1]	viability, % of control [2]
COc1c(CCC(=O)O)cccc1O[C@@H]1O[C@H](CO)[C@@H](O)[C@H](O)[C@H]1O	inactive	inactive		
CC1=CC[C@]2(C(=O)O[C@@H]3O[C@H](CO[C@@H]4O[C@H](CO)[C@@H](O[C@@H]5O[C@@H](C)[C@H](O)[C@@H](O)[C@H]5O)[C@H](O)[C@H]4O)[C@@H](O)[C@H](O)[C@H]3O)CC[C@]3(C)C(CCC4[C@@]5(C)C[C@@H](O)[C@H](O)[C@@](C)(CO)C5CC[C@]43C)C2C1C (stereo partly drawn)			78.2% [at 9.25 µM]	86.5% [at 9.25 µM]
C[C@@H]1C(=O)O[C@H]2[C@H](O)C34[C@H]5C[C@@H](C(C)(C)C)C36[C@@H](OC(=O)[C@@H]6O)O[C@@]4(C(=O)O5)[C@@]12O (stereo partly drawn)	inactive	inactive		
CC(=O)c1c(C)cccc1O[C@@H]1O[C@H](CO)[C@@H](O)[C@H](O)[C@H]1O	inactive	inactive		
Cc1ncc([N+](=O)[O-])n1C[C@H](O)CN1CCOCC1	inactive	inactive		
COC1CC(O[C@H]2CC[C@]3(C)C4CC[C@]5(C)C(C6=CC(=O)OC6)=CCC56OC46CC[C@@H]3C2)OC(C)C1O[C@@H]1O[C@H](CO[C@@H]2O[C@H](CO)[C@@H](O)[C@H](O)[C@H]2O)[C@@H](O)[C@H](O)[C@H]1O (stereo partly drawn)	1.55 µM (active)	1.38 µM (active)		
CC(C)(C(=O)NCC(F)(F)C(F)(F)F)C(=O)NC1C(=O)Nc2ccccc2-c2ccccc21 (stereo not drawn)	14.6 µM (active)	13 µM (active)		
Cn1nccc1Nc1nccc(-c2ccn([C@H](CO)c3ccc(Cl)c(F)c3)c(=O)c2)n1	7.31 µM (active)	4.61 µM (active) and 6.61 µM (active)		
CC(C)=CCc1cc(O[C@@H]2O[C@H](CO[C@@H]3OC[C@](O)(CO)[C@H]3O)[C@@H](O)[C@H](O)[C@H]2O)ccc1O	inactive	inactive		
COc1ccc2c(c1)CN(C(=O)CCN1CCC(Cc3ccccc3)CC1)CCS2	8.93 µM (active)	8.93 µM (active)		
CC(=O)c1ccc(O[C@@H]2OC[C@@H](O)[C@H](O)[C@H]2O[C@]2(CO)O[C@H](CO)[C@@H](O)[C@@H]2O)c(O)c1	inactive	inactive		
CC1=CC(=O)[C@]2(O[C@@H]3O[C@@H](C)[C@H](O)[C@@H](O)[C@H]3OC(=O)/C=C/c3ccccc3)C=CO[C@@H](O[C@@H]3O[C@H](CO)[C@@H](O)[C@H](O)[C@H]3O)[C@H]12	inactive	inactive		
C=C1C(=O)OC2C1CCC(=C)C1CC(OC(C)=O)C(=C)C12 (stereo not drawn)	3.26 µM (active)	2.31 µM (active)		
OC[C@H]1O[C@@H](OC(CCCCc2ccc(O)cc2)CCc2ccc(O)cc2)[C@H](O)[C@@H](O)[C@@H]1O (stereo partly drawn)	inactive	inactive		
CCC1C(=O)N(C)c2cnc(Nc3ccc(C(=O)NC4CCC(N5CCN(CC6CC6)CC5)CC4)cc3OC)nc2N1C(C)C (stereo not drawn)	0.0259 µM (active)	0.0116 µM (active)		
COC1=CC(=O)O[C@@H](CCc2ccccc2)[C@@H]1O	inactive	inactive		
O=C(O)C[C@H]1CCC(=O)[C@@H]1C/C=C\CCOC1OC(CO)C(O)C(O)C1O (stereo partly drawn)	inactive	inactive		
